Measurements: PubChem BioAssay AID449739 (Vanderbilt High Throughput Screening Facility, 2010)
In all, about 100,000 compounds went through this assay and about 4,200 (4.2%) were called active.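 How the source made its calls: active means single-dose well whose peak fluorescence ratio is a statistical outlier from its plate by either plate-standardised score or position-corrected B-score; inactive means the rest.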 Only a selection was taken, and actives are over-represented in it overall.

Molecular target: Voltage-dependent T-type calcium channel subunit alpha-1H (Homo sapiens) (UniProt O95180)
Assay: Cav3.2 calcium influx blockers – cell-based, Fluo-4 calcium fluorescence, FDSS, MLSMR library, primary screen (AID 449739)
Details: Cav3.2-expressing cells, at 10 µM, hits give low values

Chain of Voltage-dependent T-type calcium channel subunit alpha-1H (Homo sapiens) (O95180 whole entry, looked up): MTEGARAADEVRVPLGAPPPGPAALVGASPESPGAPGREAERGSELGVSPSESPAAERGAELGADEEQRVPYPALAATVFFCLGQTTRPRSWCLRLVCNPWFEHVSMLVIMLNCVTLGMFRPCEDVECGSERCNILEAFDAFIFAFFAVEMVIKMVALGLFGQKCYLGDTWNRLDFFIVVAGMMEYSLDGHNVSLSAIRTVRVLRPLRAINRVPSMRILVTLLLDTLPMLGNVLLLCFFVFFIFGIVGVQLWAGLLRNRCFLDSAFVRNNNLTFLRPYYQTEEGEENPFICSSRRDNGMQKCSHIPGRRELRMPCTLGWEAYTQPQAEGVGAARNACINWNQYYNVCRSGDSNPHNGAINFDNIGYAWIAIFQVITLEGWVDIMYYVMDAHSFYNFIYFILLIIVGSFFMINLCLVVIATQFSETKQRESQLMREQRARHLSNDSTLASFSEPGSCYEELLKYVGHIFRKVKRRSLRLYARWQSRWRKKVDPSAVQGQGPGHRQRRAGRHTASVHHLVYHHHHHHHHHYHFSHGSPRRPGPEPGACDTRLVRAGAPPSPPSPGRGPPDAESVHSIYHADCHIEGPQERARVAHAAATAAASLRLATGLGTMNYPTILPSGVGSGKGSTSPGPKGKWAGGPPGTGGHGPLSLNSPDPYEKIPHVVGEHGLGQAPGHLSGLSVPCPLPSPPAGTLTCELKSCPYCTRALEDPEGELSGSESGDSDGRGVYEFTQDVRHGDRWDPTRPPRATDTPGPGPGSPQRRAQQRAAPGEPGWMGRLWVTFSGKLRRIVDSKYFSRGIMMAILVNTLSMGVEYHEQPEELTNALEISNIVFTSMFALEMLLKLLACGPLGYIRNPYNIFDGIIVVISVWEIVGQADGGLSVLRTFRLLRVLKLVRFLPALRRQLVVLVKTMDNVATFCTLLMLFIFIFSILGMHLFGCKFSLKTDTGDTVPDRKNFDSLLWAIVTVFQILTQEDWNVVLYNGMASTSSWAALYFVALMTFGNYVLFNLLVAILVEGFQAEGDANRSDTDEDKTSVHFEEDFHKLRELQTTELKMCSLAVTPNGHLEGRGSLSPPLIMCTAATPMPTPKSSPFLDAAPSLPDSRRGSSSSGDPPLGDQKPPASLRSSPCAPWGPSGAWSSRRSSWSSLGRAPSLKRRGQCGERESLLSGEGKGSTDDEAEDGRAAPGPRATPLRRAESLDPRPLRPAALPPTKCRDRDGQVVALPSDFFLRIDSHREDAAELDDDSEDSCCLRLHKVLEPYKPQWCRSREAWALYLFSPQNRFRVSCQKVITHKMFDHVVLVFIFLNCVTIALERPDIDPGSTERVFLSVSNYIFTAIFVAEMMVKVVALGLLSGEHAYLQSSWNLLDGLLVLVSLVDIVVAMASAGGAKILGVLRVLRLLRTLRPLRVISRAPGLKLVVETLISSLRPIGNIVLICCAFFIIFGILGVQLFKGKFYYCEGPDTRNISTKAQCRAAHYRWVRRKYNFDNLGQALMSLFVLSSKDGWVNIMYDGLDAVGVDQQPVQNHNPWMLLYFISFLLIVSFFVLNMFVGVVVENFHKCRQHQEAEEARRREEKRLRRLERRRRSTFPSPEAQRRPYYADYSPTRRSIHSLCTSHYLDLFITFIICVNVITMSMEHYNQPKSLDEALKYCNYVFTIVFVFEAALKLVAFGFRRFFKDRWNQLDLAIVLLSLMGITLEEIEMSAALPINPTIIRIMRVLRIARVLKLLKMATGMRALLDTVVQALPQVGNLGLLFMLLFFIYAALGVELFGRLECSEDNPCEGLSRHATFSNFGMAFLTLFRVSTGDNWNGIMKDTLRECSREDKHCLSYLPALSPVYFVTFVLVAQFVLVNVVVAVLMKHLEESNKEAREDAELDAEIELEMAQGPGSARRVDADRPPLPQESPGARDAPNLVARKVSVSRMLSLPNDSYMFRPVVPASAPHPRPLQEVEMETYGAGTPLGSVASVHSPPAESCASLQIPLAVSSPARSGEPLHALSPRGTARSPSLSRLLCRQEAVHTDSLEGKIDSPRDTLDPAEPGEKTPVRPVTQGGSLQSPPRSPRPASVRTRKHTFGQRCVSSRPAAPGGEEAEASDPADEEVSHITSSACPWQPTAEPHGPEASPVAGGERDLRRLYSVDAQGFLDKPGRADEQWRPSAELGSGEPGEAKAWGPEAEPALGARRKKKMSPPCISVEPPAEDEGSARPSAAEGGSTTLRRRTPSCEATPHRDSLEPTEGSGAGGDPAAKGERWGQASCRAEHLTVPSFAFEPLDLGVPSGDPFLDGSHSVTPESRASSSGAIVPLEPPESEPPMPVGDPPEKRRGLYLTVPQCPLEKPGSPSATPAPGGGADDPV

Structure (SMILES) | B-score
O=C(NCCCCc1ccccc1)C1CC(c2ccc([N+](=O)[O-])cc2)=NO1 (stereo not drawn) | -2.65 (inactive)
O=C(Cc1ccccc1)N/N=C/c1ccc(Cl)cc1Cl | -0.673 (inactive)
COCC(C)NC(=O)c1ccc(-n2nc(C(F)(F)F)cc2-c2cccs2)cc1 (stereo not drawn) | -0.0574 (inactive)
CCO[C@@H]1OC(C(N)=O)=C[C@H](c2ccc(Br)cc2)[C@H]1CCCO | 0.335 (inactive)
CCOc1ccc2nc(NCCNS(=O)(=O)c3ccccc3)c(C#N)cc2c1 | 0.364 (inactive)
COc1ccccc1N(C(=O)Cn1nnc2ccccc21)C(C(=O)NCc1ccco1)c1ccc(C)o1 (stereo not drawn) | -6.1 (active)
C/C=C(/C)C(=O)Nc1cccc(C2=NOC3(C2)C[C@@H](C(N)=O)N(C(=O)C2(C)CC2)C3)c1 (stereo partly drawn) | -0.695 (inactive)
Cc1ccc(NC(=O)C2CC(c3ccc(F)cc3)=NO2)cc1 (stereo not drawn) | 0.0436 (inactive)
O=c1c2ccccc2nc(N/N=C/c2ccccc2)n1O | -5.17 (active)
C/C=C(\C)C(=O)N1CC2(CC(c3cccc(NC(=O)CCCCC)c3)=NO2)C[C@@H]1C(N)=O (stereo partly drawn) | -0.0964 (inactive)
O=C(Nc1ccc(Cl)c(Cl)c1)N1CC=C(c2ccccc2)CC1 | -6.72 (active)
C=CCOC(=O)C1=C[C@H](c2ccc(Br)cc2)C[C@H](OCCCCO)O1 | -0.545 (inactive)
CCCc1[nH]nc2c1C(c1c(C)nn(-c3ccccc3)c1Cl)C(C#N)=C(N)O2 (stereo not drawn) | -4.44 (active)
Cc1ccc(-c2cc(=O)c3ccc(F)cc3[nH]2)cc1 | -1.19 (inactive)
O=C(CSc1nnc(-c2c[nH]c3ccccc23)o1)c1ccccc1 | 0.381 (inactive)
CS(=O)(=O)n1nc(-c2ccccc2)nc1NCc1ccco1 | 0.406 (inactive)
COC(=O)c1ccccc1OCC(=O)N1CCN(c2ccc(Cl)cc2)CC1 | -1.9 (inactive)
COc1ccc(NC(=S)N2N=CCC2c2ccccc2)cc1 (stereo not drawn) | 0.319 (inactive)
O=C(CSCc1ccc([N+](=O)[O-])cc1)NCCSCc1ccccc1 | -6.39 (active)
O=C(Nc1ccc(Cl)cc1)N1CCc2[nH]c3ccccc3c2C1 | -6.38 (active)
COc1ccc2nc(SCC(=O)Nc3c(C)cc(C)cc3C)[nH]c2c1 | -0.844 (inactive)
CC(Sc1nc2c([nH]c3ccccc32)c(=O)n1C)c1ccccc1 (stereo not drawn) | 0.215 (inactive)
N/C(=N\OC(=O)CCC1CCCCC1)c1ccccn1 | 0.693 (inactive)
COc1ccc(C(c2nnnn2C2CCCCC2)N2CCN(c3ccccc3F)CC2)cc1 (stereo not drawn) | -6.41 (active)

Structure (SMILES) | B-score
O=C(NCc1ccccc1)C1=C[C@H](C2CC2)C[C@H](OCc2ccc(CO)cc2)O1 | -0.049 (inactive)
N/C(=N\OC(=O)Nc1ccc(Cl)c(Cl)c1)c1ncc(C(F)(F)F)cc1Cl | -0.00792 (inactive)
C=CCCN(Cc1ccccc1)S(=O)(=O)c1ccccc1Br | 0.0805 (inactive)
CC(C)(C)NC(=O)C(c1ccco1)N(Cc1ccc2c(c1)OCO2)C(=O)Cn1nnc2ccccc21 (stereo not drawn) | -1.57 (inactive)
COc1ccc(SCc2noc(C(=O)NCC3CCCO3)c2C(=O)O)cc1 (stereo not drawn) | 1.72 (inactive)
O=C(c1cccc2ccccc12)N1CCN(c2ccccc2F)CC1 | -2.56 (inactive)
O=C(CC1N=C2c3ccccc3N=C(SCc3ccccc3Cl)N2C1=O)NCc1ccco1 (stereo not drawn) | -4.98 (active)
COC(=O)c1cc(Cl)c(NC(=O)c2ccco2)cc1OC | -0.41 (inactive)
COc1ccc(C(=O)CN(C(=O)c2ccc(Cl)cc2)N2C(=O)c3ccccc3C2=O)cc1 | -1.99 (inactive)
CC(=O)c1ccc2c(ccc3ccccc32)c1 | -0.705 (inactive)
COC(=O)c1sccc1N/N=C(\C)c1ccc(F)c(Cl)c1 | -0.109 (inactive)
O=C(C1=C[C@H](c2ccc(C(F)(F)F)cc2)C[C@H](OCc2ccc(CO)cc2)O1)N1CCN(Cc2ccccc2)CC1 | -0.906 (inactive)
COc1ccc(CNC(=O)[C@@H]2CC=C[C@@H]3CCN(C4CC4)C(=O)[C@@H]32)cc1 | 1.86 (inactive)
CC(C)=CCC/C(C)=C/C(=O)O | 0.444 (inactive)
Cc1nn(C)cc1/C=N/NC(=O)c1sc2ccccc2c1Cl | 2.17 (inactive)
CCOc1[nH]n(-c2ccc(Cl)cc2)c(=O)c1C=Nc1ccc(O)cc1 | -0.0117 (inactive)
O=C(CN1C(=O)NC2(CCCC2)C1=O)Nc1ccc(F)c(F)c1F | 0.274 (inactive)
O=c1oc2cc(O)ccc2cc1-c1ccc(F)cc1 | -0.437 (inactive)
O=C(CN1CCN(c2ccccn2)CC1)NC1CCCCC1 | 0.646 (inactive)
CNC(C)C#Cc1ccc2sc3cc(OC)c(OC)cc3c(=O)c2c1 (stereo not drawn) | -1.08 (inactive)
CCCCCCCCOC1OC(CO)C(O)C(O)C1NC(C)=O (stereo not drawn) | 0.195 (inactive)
COc1ccc(C2/C=C\CN(S(=O)(=O)c3cccs3)CC(=O)N2Cc2ccc(F)cc2)cc1 (stereo not drawn) | -1.93 (inactive)
Cc1ccc(C)c(NC(=O)C2CC(=O)N(C(C)C)C2)c1 (stereo not drawn) | -0.00724 (inactive)
Cn1c2ccccc2c2c(C(=O)N3CCN(c4ccc(F)cc4)CC3)cn(C3CCCC3)c(=O)c21 | -5.04 (active)

Structure (SMILES) | B-score
C=CCn1c(-c2ccc(Cl)cc2)ccc(C#N)c1=O | -1.56 (inactive)
Cc1ccc(-c2nn(-c3ccccc3)cc2/C=N/NC(=O)c2ccc3c(c2)OCO3)cc1 | -3.75 (inactive)
Cc1cc(/C=C2/SC(=O)N(CC(=O)OC(C)C)C2=O)c(C)n1C | 0.168 (inactive)
O=C(CSc1nnc(-c2cccnc2)n1CCc1ccccc1)NCc1ccccc1 | 0.107 (inactive)
CCOC(=O)Cc1csc(NC(=O)C(C)(C)C)n1 | 0.211 (inactive)
COC(=O)Cn1c2ccc(C)cc2c2nc(C)sc21 | 1.71 (inactive)
COc1ccc(CNC(=O)C2(CC3CC(c4ccccc4)=NO3)CCN(C(=O)c3cccc(O)c3)CC2)cc1 (stereo not drawn) | -0.683 (inactive)
Cc1cccc(OCc2nnc(SCn3nnc4ccccc4c3=O)o2)c1 | -6.05 (active)
O=C(Nc1ncc2c(n1)-c1ccccc1OC2)c1ccc(Cl)cc1 | -4.5 (active)
CCOc1ccc(OCC)c(-c2c(=O)n(OCc3ccc(Cl)cc3)c3ccccc3[n+]2[O-])c1 | -1.31 (inactive)
CCS(=O)(=O)n1nc(-c2ccccc2)nc1SCc1ccccc1 | -3.19 (active)
COc1cc(NC(=O)c2cncc(-c3ccc(C#N)cc3)c2)cc(C(=O)Nc2cccc(C(F)(F)F)c2)c1 | 0.721 (inactive)
C#CCOCCOCCOCCNc1nc(N2CCN(C(=O)[C@H](CCC(=O)O)n3cc(C(N)CO)nn3)CC2)nc(N2CCN(C(=O)[C@H](Cc3ccc(O)cc3)n3cc(C(N)[C@H](C)CC)nn3)CC2)n1 (stereo partly drawn) | -0.353 (inactive)
COc1cccc2c1OCC(C(=O)NCc1ccc(Cl)cc1Cl)=C2 | -1.48 (inactive)
COC(C[C@@H]1O[C@@H]1C(=O)[C@H](C)OCc1ccccc1)OC | -0.00689 (inactive)
CCOc1ccc(C(=O)NC2CCN(C(=O)Nc3ccccc3OC)CC2)cc1 | 1.41 (inactive)
O=C1c2ccccc2S(=O)(=O)N1CC(O)Cn1c2ccccc2c2ccccc21 (stereo not drawn) | -5.05 (active)
COCCN1C(=O)N[C@@H](CCc2ccccc2)[C@H](C(C)=O)[C@H]1C | 0.713 (inactive)
Cc1noc(C)c1C(=O)N(CC(=O)NC1CCCC1)Cc1ccccc1F | 0.408 (inactive)
C=CCn1c(SCC(=O)Nc2nc3ccccc3s2)nnc1-c1ccccc1O | -5.9 (active)
CCOc1ccc(NC(=O)CC2C(=O)N(c3ccccc3)C(=O)N2CCOC)cc1 (stereo not drawn) | 0.221 (inactive)
CC(C)(C)OC(=O)NCCCC1=CC2=CC(=O)C(C)(OC(=O)c3ccco3)C(=O)C2=CO1 (stereo not drawn) | 0.291 (inactive)
O=C(Nc1ccn(Cc2ccccc2F)n1)c1ccc(COc2ccc(Cl)cc2Cl)o1 | -5.79 (active)
CCCCC(=O)Nc1nc(C)c(-c2csc(Nc3ccc(Cl)cc3)n2)s1 | 0.015 (inactive)

Structure (SMILES) | B-score
COc1ccc(CCN(C)C(=O)C2CCCN(Cc3ccc(OC)c(OC)c3)C2)cc1OC (stereo not drawn) | -0.0096 (inactive)
COc1ccc(NC(=O)CSc2nc(NS(=O)(=O)c3ccc(C)cc3)cc(=O)[nH]2)cc1 | -6.39 (active)
Cc1cccc(NC(=O)CN2CCCN(S(=O)(=O)c3ccc(Br)s3)CC2)c1 | -4.23 (active)
N#CC1=C(N)Oc2c(sc3ccccc23)C1c1ccco1 (stereo not drawn) | -4.64 (active)
O=C1N[C@@H](Cc2ccccc2)C(=O)N2[C@@H]3N(S(=O)(=O)c4ccc(F)cc4)c4ccccc4[C@]3(Br)C[C@@H]12 | 0.27 (inactive)
CC1(C)S[C@@H]2[C@H](N=CN3CCCCCC3)C(=O)N2[C@H]1C(=O)O | 0.247 (inactive)
COc1cccc(N(CC(=O)Nc2cccc(N(C)S(C)(=O)=O)c2)S(C)(=O)=O)c1 | -1.19 (inactive)
COCCOCCn1cnc2ccccc21 | 0.734 (inactive)
Cc1ccc(C(C(=O)NC2CCCC2)N(Cc2ccco2)C(=O)CCC(=O)Nc2ccccn2)cc1 (stereo not drawn) | 0.124 (inactive)
C1=C(CCNc2ncnc3c2cnn3-c2ccccc2)CCCC1 | -0.0964 (inactive)
CC(Cc1cccs1)NC(=O)NC1CCCCC1 (stereo not drawn) | -2.2 (inactive)
COC(=O)C1C(=O)NCC1c1ccc(OC)cc1 (stereo not drawn) | 0.134 (inactive)
c1cncc(-c2nnc3n2C2(CCCCC2)Cc2ccccc2-3)c1 | 0.419 (inactive)
C=CCOC(=O)C1=C[C@@H](c2ccccc2)C[C@@H](OCc2ccc(CO)cc2)O1 | -1.02 (inactive)
c1cnc(Nc2nc(-c3ccc4ccccc4c3)cs2)nc1 | 0.515 (inactive)
CCOC(=O)Cc1csc(NC(=O)CSc2nc(C)cc(=O)[nH]2)n1 | -5.95 (active)
Nc1ccccc1SCc1cc([N+](=O)[O-])cc2c1OCOC2 | -4.25 (active)
Cn1cc(CCC(=O)NCc2ccc3c(c2)OCO3)c2ccccc21 | -2.19 (inactive)
CCOC(=O)/C(=C\c1ccc([N+](=O)[O-])cc1)C(=O)c1cc(C(C)=O)c(Nc2ccccc2)s1 | 0.717 (inactive)
CCn1c(Cc2ccccc2)nnc1SCC(=O)Nc1ccccc1 | 0.0752 (inactive)
CCn1c(=O)cc(OCC(=O)NCCCN2CCN(c3cccc(Cl)c3)CC2)c2ccccc21 | 0.375 (inactive)
